Assay results reported in the supplement of paper PMC10477191.
± gives the standard deviation of the averaged measurements.

Tested on: Drosophila ezoana antennal basiconic sensillum ab8
Test: odor-evoked OSN spike response (post minus pre-stimulus); higher = stronger neuronal excitation
Conditions: odor dilution: 10^-4
Experimental: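 Single sensillum recordings from antennal basiconic sensilla of D. ezoana. A 500 ms pulse of odorant (10^-4 in mineral oil or DMSO) was delivered; the response is the change in action potential frequency between the 1 s pre- and post-stimulus windows (spikes/s).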

Compound	odor-evoked OSN spike response
CC(C)=O [acetone]	66.9 ± 31 spikes/s
